Measured values as given in PMC12820563, “FoxP3 forms a head-to-head dimer in vivo and stabilizes its multimerization on adjacent microsatellites”.
The full ranking holds about 16,000 sequences; the median of “rpm ratio (pull-down/input)” is about 0.94, and the highest 2% start at about 1.7. Only a selection was taken, and the highest values are over-represented in it overall.

Target: T1, MBP-FoxP1dN (Mus musculus, UniProt P58462 326-579)
T1 sequence: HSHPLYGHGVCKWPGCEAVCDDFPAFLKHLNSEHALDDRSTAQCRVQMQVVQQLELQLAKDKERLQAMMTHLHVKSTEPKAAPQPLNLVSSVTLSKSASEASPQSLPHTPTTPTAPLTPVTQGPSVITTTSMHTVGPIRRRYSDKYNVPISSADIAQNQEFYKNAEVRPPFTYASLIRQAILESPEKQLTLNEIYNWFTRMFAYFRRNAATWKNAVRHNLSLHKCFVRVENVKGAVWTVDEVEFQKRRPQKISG
Assay: PD-seq (MBP pull-down with sequencing); 20 mM Tris-HCl pH 7.5, 100 mM NaCl, 1.5 mM MgCl2, 0.4 uM protein, 0.1 uM dsDNA library, 30 min, room temperature, amylose pull-down; high values mean tight binding
Conditions: protein: recombinant; tags: His6-MBP; chain copies: 2; dsDNA, one strand shown
Summary of the method: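 A fragment of mouse FoxP3 or FoxP1 without its N-terminus, carrying a His6-MBP tag and produced in E. coli, was combined at 0.4 µM with a 0.1 µM degenerate double-stranded DNA library filled in with Klenow. The mixture sat for 30 min at room temperature in Tris pH 7.5 buffer containing NaCl and MgCl2. Protein–DNA complexes were captured on amylose resin, washed three times, and the DNA was freed with proteinase K, barcoded by PCR and sequenced on Illumina. Binding is expressed as reads-per-million enrichment of pull-down over input, with replicates pooled.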

| Sequence | binding signal |
| --- | --- |
| GATGATTGTTCTCCCAGCTGATGAATTTATTGAATCGAGTAAACAAATTTTCCTAATCTTTCTGTTCAAGCGCCATCTAC | 1.28 RPM ratio (pull-down/input) |
| GATGATTGTTCTCCCAGCTGATGAATTCTTATTGTCGAGTAAACAAATTTTCCTAATCTTTCTGTTCAAGCGCCATCTAC | 2.49 RPM ratio (pull-down/input) |
| GATGATTGTTCTCCCAGCTGATGAATTAGGTATATCGAGTAAACAAATTTTCCTAATCTTTCTGTTCAAGCGCCATCTAC | 0.972 RPM ratio (pull-down/input) |
| GATGATTGTTCTCCCAGCTGATGAATTCAACTCGTCGAGTAAACAAATTTTCCTAATCTTTCTGTTCAAGCGCCATCTAC | 0.869 RPM ratio (pull-down/input) |
| GATGATTGTTCTCCCAGCTGATGAATTGATTATGTCGAGTAAACAAATTTTCCTAATCTTTCTGTTCAAGCGCCATCTAC | 1.31 RPM ratio (pull-down/input) |
| GATGATTGTTCTCCCAGCTGATGAATTTTATTGTTCGAGTAAACAAATTTTCCTAATCTTTCTGTTCAAGCGCCATCTAC | 2.31 RPM ratio (pull-down/input) |
| GATGATTGTTCTCCCAGCTGATGAATTATGATTATCGAGTAAACAAATTTTCCTAATCTTTCTGTTCAAGCGCCATCTAC | 1.51 RPM ratio (pull-down/input) |
| GATGATTGTTCTCCCAGCTGATGAATTTTTTATTTCGAGTAAACAAATTTTCCTAATCTTTCTGTTCAAGCGCCATCTAC | 1.04 RPM ratio (pull-down/input) |
| GATGATTGTTCTCCCAGCTGATGAATTTGCATTATCGAGTAAACAAATTTTCCTAATCTTTCTGTTCAAGCGCCATCTAC | 1.49 RPM ratio (pull-down/input) |
| GATGATTGTTCTCCCAGCTGATGAATTATATGAGTCGAGTAAACAAATTTTCCTAATCTTTCTGTTCAAGCGCCATCTAC | 0.962 RPM ratio (pull-down/input) |
| GATGATTGTTCTCCCAGCTGATGAATTCCTATCTTCGAGTAAACAAATTTTCCTAATCTTTCTGTTCAAGCGCCATCTAC | 0.802 RPM ratio (pull-down/input) |
| GATGATTGTTCTCCCAGCTGATGAATTGACAGTTTCGAGTAAACAAATTTTCCTAATCTTTCTGTTCAAGCGCCATCTAC | 1.26 RPM ratio (pull-down/input) |
| GATGATTGTTCTCCCAGCTGATGAATTTGCTCGATCGAGTAAACAAATTTTCCTAATCTTTCTGTTCAAGCGCCATCTAC | 0.994 RPM ratio (pull-down/input) |
| GATGATTGTTCTCCCAGCTGATGAATTTTTTGTGTCGAGTAAACAAATTTTCCTAATCTTTCTGTTCAAGCGCCATCTAC | 1.12 RPM ratio (pull-down/input) |
| GATGATTGTTCTCCCAGCTGATGAATTACCATTTTCGAGTAAACAAATTTTCCTAATCTTTCTGTTCAAGCGCCATCTAC | 1.18 RPM ratio (pull-down/input) |
| GATGATTGTTCTCCCAGCTGATGAATTATGTTCGTCGAGTAAACAAATTTTCCTAATCTTTCTGTTCAAGCGCCATCTAC | 1.06 RPM ratio (pull-down/input) |
| GATGATTGTTCTCCCAGCTGATGAATTTAAGGACTCGAGTAAACAAATTTTCCTAATCTTTCTGTTCAAGCGCCATCTAC | 0.845 RPM ratio (pull-down/input) |

| Sequence | binding signal |
| --- | --- |
| GATGATTGTTCTCCCAGCTGATGAATTTTTGCAATCGAGTAAACAAATTTTCCTAATCTTTCTGTTCAAGCGCCATCTAC | 1.26 RPM ratio (pull-down/input) |
| GATGATTGTTCTCCCAGCTGATGAATTGGTGTTATCGAGTAAACAAATTTTCCTAATCTTTCTGTTCAAGCGCCATCTAC | 1.9 RPM ratio (pull-down/input) |
| GATGATTGTTCTCCCAGCTGATGAATTTGTTAGTTCGAGTAAACAAATTTTCCTAATCTTTCTGTTCAAGCGCCATCTAC | 1.78 RPM ratio (pull-down/input) |
| GATGATTGTTCTCCCAGCTGATGAATTGCTGATGTCGAGTAAACAAATTTTCCTAATCTTTCTGTTCAAGCGCCATCTAC | 1.22 RPM ratio (pull-down/input) |
| GATGATTGTTCTCCCAGCTGATGAATTAGTGTTGTCGAGTAAACAAATTTTCCTAATCTTTCTGTTCAAGCGCCATCTAC | 2.53 RPM ratio (pull-down/input) |
| GATGATTGTTCTCCCAGCTGATGAATTTGTTTCATCGAGTAAACAAATTTTCCTAATCTTTCTGTTCAAGCGCCATCTAC | 1.33 RPM ratio (pull-down/input) |
| GATGATTGTTCTCCCAGCTGATGAATTTTTGAGATCGAGTAAACAAATTTTCCTAATCTTTCTGTTCAAGCGCCATCTAC | 0.928 RPM ratio (pull-down/input) |
| GATGATTGTTCTCCCAGCTGATGAATTGATGCATTCGAGTAAACAAATTTTCCTAATCTTTCTGTTCAAGCGCCATCTAC | 1.74 RPM ratio (pull-down/input) |
| GATGATTGTTCTCCCAGCTGATGAATTTTTGACATCGAGTAAACAAATTTTCCTAATCTTTCTGTTCAAGCGCCATCTAC | 1.09 RPM ratio (pull-down/input) |
| GATGATTGTTCTCCCAGCTGATGAATTTACCGAATCGAGTAAACAAATTTTCCTAATCTTTCTGTTCAAGCGCCATCTAC | 1.37 RPM ratio (pull-down/input) |
| GATGATTGTTCTCCCAGCTGATGAATTACTTTATTCGAGTAAACAAATTTTCCTAATCTTTCTGTTCAAGCGCCATCTAC | 1.15 RPM ratio (pull-down/input) |
| GATGATTGTTCTCCCAGCTGATGAATTAGCTCAGTCGAGTAAACAAATTTTCCTAATCTTTCTGTTCAAGCGCCATCTAC | 0.833 RPM ratio (pull-down/input) |
| GATGATTGTTCTCCCAGCTGATGAATTGTGATGATCGAGTAAACAAATTTTCCTAATCTTTCTGTTCAAGCGCCATCTAC | 1.42 RPM ratio (pull-down/input) |
| GATGATTGTTCTCCCAGCTGATGAATTATGTTCTTCGAGTAAACAAATTTTCCTAATCTTTCTGTTCAAGCGCCATCTAC | 1.15 RPM ratio (pull-down/input) |
| GATGATTGTTCTCCCAGCTGATGAATTTCCAATGTCGAGTAAACAAATTTTCCTAATCTTTCTGTTCAAGCGCCATCTAC | 0.862 RPM ratio (pull-down/input) |
| GATGATTGTTCTCCCAGCTGATGAATTCACCGGTTCGAGTAAACAAATTTTCCTAATCTTTCTGTTCAAGCGCCATCTAC | 0.877 RPM ratio (pull-down/input) |
